# Out of some 310,000 compounds screened, about 14,000 (4.5%) showed an effect of 50% or more. The effect is printed as a negative number. What follows is part of a selection rich in strong results, with near analogues and random picks from the rest.
# Biological target: human ether-à-go-go-related gene (hERG) potassium channel (human, UniProt Q12809)
# Assay: primary screen, population patch clamp on CHO cells stably expressing hERG; higher = less effect of the substance
# 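Note: peak tail current of the secondary pulse compared with the same well before compound.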
# Chain of human ether-à-go-go-related gene (hERG) potassium channel (Q12809 whole entry, looked up): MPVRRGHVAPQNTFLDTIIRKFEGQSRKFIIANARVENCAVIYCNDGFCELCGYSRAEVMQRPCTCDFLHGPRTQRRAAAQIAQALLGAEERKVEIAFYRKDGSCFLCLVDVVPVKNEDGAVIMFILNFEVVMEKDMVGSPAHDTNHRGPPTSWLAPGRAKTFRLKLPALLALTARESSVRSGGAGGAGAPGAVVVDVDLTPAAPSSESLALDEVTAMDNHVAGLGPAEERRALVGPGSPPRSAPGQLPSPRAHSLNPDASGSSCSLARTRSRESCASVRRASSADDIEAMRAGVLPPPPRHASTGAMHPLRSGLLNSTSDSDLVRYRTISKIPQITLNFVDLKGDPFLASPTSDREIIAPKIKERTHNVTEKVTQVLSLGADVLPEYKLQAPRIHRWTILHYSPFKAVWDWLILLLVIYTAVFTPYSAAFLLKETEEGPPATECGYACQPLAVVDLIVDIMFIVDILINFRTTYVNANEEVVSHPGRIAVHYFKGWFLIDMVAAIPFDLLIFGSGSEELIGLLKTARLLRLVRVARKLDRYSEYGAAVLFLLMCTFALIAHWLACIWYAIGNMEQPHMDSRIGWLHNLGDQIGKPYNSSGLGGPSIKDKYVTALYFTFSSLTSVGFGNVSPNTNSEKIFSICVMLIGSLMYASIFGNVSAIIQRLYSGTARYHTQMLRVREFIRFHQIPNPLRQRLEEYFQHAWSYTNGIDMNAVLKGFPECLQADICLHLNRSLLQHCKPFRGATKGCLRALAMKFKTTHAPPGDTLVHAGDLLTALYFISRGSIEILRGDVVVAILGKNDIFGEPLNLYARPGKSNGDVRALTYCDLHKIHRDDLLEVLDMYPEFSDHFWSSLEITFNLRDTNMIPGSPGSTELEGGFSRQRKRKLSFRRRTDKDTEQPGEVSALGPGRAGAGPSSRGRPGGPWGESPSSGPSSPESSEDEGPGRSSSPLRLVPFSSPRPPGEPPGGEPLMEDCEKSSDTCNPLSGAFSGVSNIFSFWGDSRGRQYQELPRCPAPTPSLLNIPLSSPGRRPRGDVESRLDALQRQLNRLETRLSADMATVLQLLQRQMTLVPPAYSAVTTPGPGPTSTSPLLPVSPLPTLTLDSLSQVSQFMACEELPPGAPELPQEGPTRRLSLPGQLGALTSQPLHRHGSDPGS
row,SMILES,"hERG current change (%, negative = inhibition) at 10uM"
1,O=C1COc2ccc(C(=O)CSc3ccccc3C(=O)O)cc2N1,12.1%
2,Cc1cccc(C)c1NC(=O)CN(C)C(=O)CCc1nc2sc3c(c2c(=O)[nH]1)CCCC3,5.53%
3,O=C(c1ccccc1)c1ccc(N2CCN(C(=O)c3cccc(F)c3F)CC2)c(F)c1,-37.9%
4,Cc1cc(C(=O)CSc2nc(N)cc(N)n2)c(C)n1-c1cccc(F)c1,-14.2%
5,CCn1cc(/C=N\NC(=O)Cc2ccc([N+](=O)[O-])cc2)c(C)n1,-25.1%
6,CC1CCCCN1Cc1c(O)ccc2c(=O)c(-c3ccccc3)coc12 (centres unmarked),-38.2%
7,COc1ccc(C(C)(C)C)cc1NC(=O)CN1C(=O)C(=O)N(Cc2ccco2)C1=O,2.86%
8,CCOC(=O)c1cc(-c2ccccc2)n(CCC(=O)NC(C)CC)c1C (centres unmarked),-12.5%
9,CCOc1ccc(S(N)(=O)=O)cc1-c1nc2c(C(C)(C)C)nn(C)c2c(=O)[nH]1,10.9%
10,O=C1SCCc2c1n(Cc1ccccc1)c1ccccc21,2.89%
11,CCCCNC(=O)c1nc2ncc(Br)cn2n1,-21%
12,Cc1ccc(C)c(OCC(O)CN2C(C)CCCC2C)c1.Cl (centres unmarked),-67.9%
13,COc1ccc(C(=O)Oc2coc(CSc3nnc(NC(=O)c4cccs4)s3)cc2=O)cc1,24.2%
14,COC(=O)Cc1coc2cc(OC)ccc12,11.9%
15,COc1ccc(C[C@H]2CN3C(=NC[C@@H]3Cc3ccc(O)cc3)N2CCNC(=O)c2ccc(C)c(Br)c2)cc1,-74.3%
16,Cc1c(CCO)c(=O)n(-c2ccccc2)n1S(=O)(=O)c1ccc(F)cc1,1.37%
17,O=C(NC1CCCCC1)C(c1cccs1)N(Cc1cccs1)C(=O)c1cccs1 (centres unmarked),-12.2%
18,COC(=O)c1[nH]c2ccccc2c1NC(=O)CN1CCN(C/C=C/c2ccccc2)CC1,-76.4%
19,O=C(COC(=O)c1nc(Cl)ccc1Cl)Nc1ccc2c(c1)OCO2,-3.62%
20,CN1CCN(S(=O)(=O)c2cccc(C(=O)N(Cc3ccccc3)c3ccccc3)c2)CC1,-19.9%
21,O=C(CCNC(=O)c1ccc([N+](=O)[O-])cc1)Nc1cccc(S(=O)(=O)N2CCOCC2)c1,-31.7%
22,O=C(NCCc1cccc(C(F)(F)F)c1)C1CCC(=O)N(C2CC2)C1 (centres unmarked),3.12%
23,COc1ccccc1S(=O)(=O)Cc1ccc(C(=O)N2CCN(c3ccccn3)CC2)o1,-17.8%

row,SMILES,"hERG current change (%, negative = inhibition) at 10uM"
1,NC(=O)c1ccsc1NC(=O)COC(=O)c1ccc(Cl)c(N)c1,-3.1%
2,CN(c1ccc(C(=O)NC2CCCC2)cc1)S(=O)(=O)c1ccc(Cl)cc1,16.2%
3,CNC(=S)Nc1cc(C(=O)N2CCCC2)ccc1N1CCCC1,28.1%
4,O=C(c1cc2c(s1)-c1ccccc1OC2)N1CCCC1,-4.69%
5,CCOC(=O)C1CCN(CC(O)COc2ccc(C(C)=O)cc2)CC1.Cl (centres unmarked),-47.7%
6,CC(=O)c1cc(F)c(N2CCN(C(=O)COc3ccccc3F)CC2)cc1C,-7.84%
7,CC(=O)N1CCN(Cc2nc3cc(NC(=O)COc4ccccc4)ccc3n2C)CC1.Cl,0.239%
8,COC(=O)Cc1[nH]n(-c2nc3ccccc3s2)c(=O)c1C(C)=O,21.6%
9,CCN1CCCC1CNC(=O)c1cc2c(C)nc3ccccc3c2o1 (centres unmarked),-12%
10,COCCCn1cnc2c(c1=O)c1nc3ccccc3nc1n2-c1ccc(C)cc1,-37%
11,COc1cccc(-c2nc3ccc(O)cc3c(=O)o2)c1,1.21%
12,O=C(CCC(=O)c1cccs1)OCC(=O)N1CCN(C(=O)c2ccco2)CC1,-2.34%
13,COc1cccc(CN(CC(=O)NCC2CCCO2)C(=O)CCC(=O)Nc2cc(C)on2)c1 (centres unmarked),-0.822%
14,COc1ccccc1CNC(=O)c1cc(-c2ccccc2)nn1CC1CC(c2cccnc2)=NO1 (centres unmarked),-71.2%
15,COc1ccc(N2CCN(C(=O)COc3ccc4c(C)cc(=O)oc4c3)CC2)cc1,-16.5%
16,CN(c1ccccc1)S(=O)(=O)c1ccc(Cl)c(C(=O)Nc2ccncc2)c1,-5.35%
17,COc1ccc(-c2cc(C)no2)cc1S(=O)(=O)N(C)c1ccc(C)c(C)c1,-1.83%
18,CCOc1cc(C(=O)NN2CCOCC2)cc(OCC)c1OCC,35.2%
19,CCN(CC)CCNC(=O)c1c(C)oc2cc(Br)c(OC)cc12,-32.1%
20,CCOC(=O)N1CCN(C(=O)c2cccn3c(=O)c4cc(Br)ccc4nc23)CC1,-68.2%
21,Cn1c(COc2cccc3cccnc23)nnc1SCC(=O)O,9.13%
22,CCn1ccnc1CN1CCN(CCC(C)C)C(CCO)C1 (centres unmarked),18.9%
23,CCC(OCC(O)CN1CCN(CCN2C(=O)c3cccc4cccc(c34)C2=O)CC1)c1ccccc1.Cl (centres unmarked),-58.4%

row,SMILES,"hERG current change (%, negative = inhibition) at 10uM"
1,O=C(c1ccoc1)N1CCCC(N2CCN(c3cccc(Cl)c3)CC2)C1 (centres unmarked),-41.3%
2,C=CCn1c(SCc2ccc(OC)cc2)nnc1-c1cccnc1,-26.9%
3,COc1ccc(Nc2nc(N3CCN(S(C)(=O)=O)CC3)nc3ccccc23)c(OC)c1,-22.7%
4,Cc1cc(C)cc(N(C(=O)Cc2cccs2)C(C(=O)NC2CCCC2)c2ccc(C)o2)c1 (centres unmarked),2.77%
5,CCOC(=O)c1c(C)noc1CP(=O)(c1ccccc1)c1ccccc1,-6.61%
6,COc1cc(OC)c2cc[nH]c2c1,27.3%
7,O=C(CNC(=O)c1ccc(Oc2ccccc2)cc1)OCc1ccc(Br)cc1,-0.714%
8,O=C(c1cc2cc([N+](=O)[O-])ccc2oc1=O)N1CCN(C2CCCCC2)CC1,-72.5%
9,O=C(NC1CCCC1)C(c1ccc(Cl)cc1)N1CCN(C2CCCCC2)CC1 (centres unmarked),-59.3%
10,O=C(CCS(=O)(=O)c1ccc(Br)cc1)NC1CCCC1,11.6%
11,COc1ccc(CN(C)CC(=O)Nc2ccc(N3CCOCC3)cc2)cc1OC,-7.84%
12,COc1cccc(NC(=S)N(CCCN2CCN(C)CC2)Cc2ccco2)c1,-36.2%
13,CN(C)CCCN=Cc1c(-c2ccccc2)[nH]n(-c2nc3ccccc3s2)c1=O,-71%
14,CCCCC(=O)N1CCN(c2ccc(OC)cc2[N+](=O)[O-])CC1,-64.5%
15,O=C(c1ccc(Br)cc1)N1CCN(Cc2ccccc2)CC1,-52.2%
16,CC(C)N=c1cc2n(-c3ccc(Cl)cc3)c3ccccc3nc-2cc1Nc1ccc(Cl)cc1,35.9%
17,CC(C)N(C(=O)N1CCC(c2nc(-c3ccncc3)no2)CC1)C(C)C,-15.3%
18,COCCN(CC1CCCN(C2Cc3ccccc3C2)C1)C(=O)CCSC (centres unmarked),-45.8%
19,CCn1cc(CNC(=O)c2cc(-c3ccccc3OC)nc3ccccc23)c(C)n1,-19.5%
20,O=C(Cc1ccccc1F)OCC(=O)N1CCN(C(=O)c2ccco2)CC1,-22.6%
21,O=c1[nH]nc(N/N=C/c2ccc(Cl)cc2Cl)c(=O)[nH]1,-1.17%
22,CCOCCCNCc1cccc(OCc2ccc(F)cc2)c1,-50.1%
